Consider 42 compounds from PubChem BioAssay AID1460 (National Center for Advancing Translational Sciences (NCATS), 2008).

Structures are written as SMILES. “And” between values parts separate entries of the source, which are not always exact repeats. Equal values may be shown once. Out of some 270,000 compounds screened, about 5,800 (2.1%) were called active. Inconclusive results (about 16%) are left out. The entries come from a sample that favours actives as a whole. A number with no mark means an inactive call. Calls follow the shape of the dose curve; as a rule, active = well fitted inhibition curve with a large enough effect; inconclusive = small, poorly fitted or top-dose-only effect; inactive = flat fitted curve, though single readings scatter.
% is scaled to controls: 0 for no effect and ±100 for the full control effect; potency is read from the fitted curve at half-maximal effect.

Sequence of Microtubule-associated protein tau (Homo sapiens) (P10636 561-689 P618L limits assumed): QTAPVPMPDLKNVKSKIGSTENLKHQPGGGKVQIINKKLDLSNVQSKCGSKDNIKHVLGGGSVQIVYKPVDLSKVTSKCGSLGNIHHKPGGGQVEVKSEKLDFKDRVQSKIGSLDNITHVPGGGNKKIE

The assay addresses Microtubule-associated protein tau (Homo sapiens) (UniProt P10636). Briefly: qHTS for Inhibitors of Tau Fibril Formation, Thioflavin T Binding. Also: nearly all actives have a fitted effect of over 55% in size. Particulars: recombinant tau K18 P301L (four-repeat tau fragment), heparin-induced fibrillization, ThT fluorescence; series mostly up to 57.4 µM; activity, negative = inhibition: at the top concentration. The text has this:
NIH Molecular Libraries Probe Production Network [MLPCN]
NIH Chemical Genomics Center [NCGC]
Assay Provider: Carlo Ballatore, University of Pennsylvania
The microtubule-associated protein tau is an abundant protein in the axons of neurons that stabilizes microtubules. With its ability to modulate microtubule dynamics, tau contributes directly or indirectly, to key structural and regulatory cellular functions. Particularly important is the influence tau exerts on axonal transport, which allows signaling molecules, trophic factors and other essential cellular constituents to travel along the axons. Under pathological conditions, tau becomes sequestered into insoluble aggregates called neurofibrillary tangles. This phenomenon is believed to have pathological consequences by promoting axonal transport deficits that ultimately lead to synaptic dysfunction and neuronal loss. To identify inhibitors of tau aggregation, a heparin-induced tau fibril formation assay was used that employed a recombinantly expressed fragment of tau, K18 (Q242-E372), bearing a P301L mutation (Gustke et al. 1994; Hong et al. 1998). This assay monitors tau fibrillization by Thioflavin T (ThT) fluorescence.
Gustke, N., B. Trinczek, et al. (1994). "Domains of tau protein and interactions with microtubules." Biochemistry 33(32): 9511-22.
Hong, M., V. Zhukareva, et al. (1998).
Li, W. and V. M. Lee (2006).
von Bergen, M., S. Barghorn, et al. (2001). "Mutations of tau protein in frontotemporal dementia promote aggregation of paired helical filaments by enhancing local beta-structure." J Biol Chem 276(51): 48165-74.
NCGC Assay Protocol Summary:
For screening, 2 uL/well human K18 P301L (15 uM unlabeled and 0.24 uM Alexa 594-labeled tau, final concentrations) in reagent buffer (100 mM sodium acetate pH 7) was dispensed into black solid 1536-well plates (Grenier) using a solenoid-based dispenser. Following transfer of 23 nL compound or DMSO vehicle by a pin tool, 2 uL/well heparin (20 uM final concentration) in reagent buffer was added and the plate centrifuged 15 s at 1000 RPM. Plates were incubated 6 hr at 37 C and then 1 uL/well ThT (30 uM final concentration) was added. After a 1 hr ambient incubation, the plates were read by an Envision (Perkin Elmer) to monitor ThT fluorescence (450/8 nm excitation and 510/23 nm emission).
Keywords: NIH Roadmap, MLPCN, MLI, MLSMR, NCGC, qHTS, tau, tauopathies, Alzheimer's disease, fibril, neurodegeneration, aggregation
(In general: qHTS replaces the single test concentration by a dilution series.)
With `CCN(CC)c1ccc([N+](=O)[O-])c2cccnc12`, the Potency was 11.2 µM (active). As to `C=CCN1CCC2(C)c3cc(O)ccc3CC1[C@@H]2C` (some centres not stated), the “activity, negative = inhibition” value was 15.8%.

Regarding `COc1ccc2[nH]cc(CCNCc3ccc(Br)cc3)c2c1`, the “activity, negative = inhibition” value is -12%. Same read-out and setting: in the case of `COC1CC(OC2CC[C@@]3(C=O)C4CC[C@]5(C)C(C6=CC(=O)OC6)CC[C@@]5(O)C4CC[C@]3(O)C2)OC(C)C1O` (some centres not stated) it was -5.76%; in that of `O=c1oc2ccccc2c(O)c1C(c1ccccc1O)c1c(O)c2ccccc2oc1=O`, -12.9%. `CCCCN1C2CCC1CC(OC(c1ccc(F)cc1)c1ccc(F)cc1)C2` (configuration not stated): the “activity, negative = inhibition” value was -17%. For `CN1C2CC3CC1C(O3)C2O` (configuration not stated), the “activity, negative = inhibition” value is 1.06%. On to `N#CC(C#N)=Cc1cc(O)c(O)c([N+](=O)[O-])c1`, for which the Potency was 10 µM (active) and 17.8 µM (active).

As to `CC(=O)c1c(O)c(C)c(O)c(Cc2c(O)c3c(c(C(=O)/C=C/c4ccccc4)c2O)OC(C)(C)C=C3)c1O`, the Potency was 15.8 µM (active) and 17.8 µM (active) and 12.6 µM (active).

For the compound `CCOCCc1c(O)[nH]c(=S)[nH]c1=O`, the “activity, negative = inhibition” value was -5.42%. For the compound `Cc1ccc(CN2CCCC(C(=O)c3ccc4c(c3)OCO4)C2)cc1C` (configuration not stated), the “activity, negative = inhibition” value is -11.4%. The same measure, in the same setting: in the case of `CN1CCN(Cc2ccc(OC(F)(F)F)cc2)CC1` it was -11.3%. As for `CC1=CC(=Cc2sc3ccccc3[n+]2C)C=C(C)O1`, the Potency is 15.8 µM (active). Still for that read-out and setting: to `CCOc1cccc(=NC2CCCCC2)c2c(C)[nH]c(C)c12` belongs 8.91 µM (active). As to `c1cc2c(cc1CCNC1CCCCCC1)OCO2`, the “activity, negative = inhibition” value was -5.27%.

In the case of `CC[N+](C)(CC)CCC[n+]1c(-c2ccccc2)c2cc(N)ccc2c2ccc(N)cc21`, the Potency is 1.26 µM (active). For the compound `CC1(C)Cc2c(C#N)c(N3CCNCC3)nc(-c3ccco3)c2CS1`, the “activity, negative = inhibition” value was -10.8%.

For `O=C(O)C1C2CCC(O2)C1C(=O)O` (configuration not stated), the “activity, negative = inhibition” value is -15.8%.

Regarding `COC(=O)c1ccc2[se]c(CC3CCCCC3)c(I)c2c1`, the “activity, negative = inhibition” value was -9.2%.

On to `C[N+]1(C)CCOC(O)(c2ccc(-c3ccc(C4(O)C[N+](C)(C)CCO4)cc3)cc2)C1` (configuration not stated), for which the Potency result is “inactive”.

On to `CN(C)c1nc(N(C)C)nc(N(C#N)CCCl)n1`, for which the “activity, negative = inhibition” value is -3.25%.

Turning to `Cc1cccc(N2C(=O)NC(=O)/C(=C\c3cnn(-c4ccccc4)c3)C2=O)c1`, the “activity, negative = inhibition” value was -18%. As for `CC(=O)c1c(O)c(C)c(O)c(Cc2c(O)c3c(c(C(=O)/C=C\c4ccccc4)c2O)OC(C)(C)C=C3)c1O`, the Potency is 15.8 µM (active).

For `COc1ccccc1-c1[se]c2ccccc2c1I`, the “activity, negative = inhibition” value was -17.5% [at 81.4 µM]. As for `CC[C@]1(O)C(=O)OCc2c1cc1n(c2=O)Cc2cc3ccccc3nc2-1`, the “activity, negative = inhibition” value was -4.8%. For the compound `CN(C)CC1CCCCC1OC(=O)c1ccc(Cl)c(Cl)c1` (configuration not stated), the “activity, negative = inhibition” value is -7.82%. For the compound `COc1ccccc1N=C1SCCCN1C`, the “activity, negative = inhibition” value was -5.08%. `CO[C@@H]1C[C@@H](C[C@H]2CC[C@H](C)[C@@H]([C@@H](C)C(=O)O)O2)O[C@]2(O[C@](C)([C@H]3CC[C@@](C)(C4OC([C@H]5O[C@@](O)(CO)[C@H](C)C[C@@H]5C)C[C@@H]4C)O3)C[C@H]2C)[C@@H]1C` (some centres not stated): the “activity, negative = inhibition” value was -8.15%. For `O=C(NC(c1ccc(Cl)cc1)P(=O)(Oc1ccccc1)Oc1ccccc1)OCc1ccccc1` (configuration not stated), the “activity, negative = inhibition” value was -4.62%.

For `COc1ccccc1N=Nc1c(O)[nH]c(=S)[nH]c1=O`, the Potency was 12.6 µM (active). Take `CCCCC/C=C\C/C=C\C/C=C\C/C=C\CCCCCC(=O)NCCO`: the Potency entry was “inactive”. In the case of `N[C@@H](Cc1c[nH]c2ccccc12)c1nnc(SCc2c(F)cccc2Cl)o1`, the “activity, negative = inhibition” value was -19.7%.

Regarding `c1ccc2sc(SNC3CCCCC3)nc2c1`, the “activity, negative = inhibition” value was -14.2%.

With `NCCc1c[nH]c2ccc(O)cc12`, the Potency entry was “inactive”. Still for that read-out and setting: to `O=C(OCC1O[C@@H](OC(=O)c2cc(O)c(O)c(O)c2)[C@@H](OC(=O)c2cc(O)c(O)c(O)c2)[C@@H](OC(=O)c2cc(O)c(O)c(O)c2)[C@@H]1OC(=O)c1cc(O)c(O)c(O)c1)c1cc(O)c(O)c(O)c1` (some centres not stated) belongs 11.2 µM (active). As to `Cc1cccc2c3c(ccc12)C1=C(C(=O)C3=O)C(C)CO1` (configuration not stated), the Potency was 7.94 µM (active). `CCOC(=O)C1(CCc2ccccc2)CCN(Cc2ccco2)CC1`: the “activity, negative = inhibition” value is -5.91%. `CN1[C@@H]2CC[C@H]1CC(OC(=O)c1cc(Cl)cc(Cl)c1)C2` (some centres not stated): the “activity, negative = inhibition” value is -3.74%. On the same count and under the same terms, to `Cc1ccc(Cn2c(C)c3cnn(CC(=O)N4CCC5(CC4)OCCO5)c(=O)c3c2C)cc1` belongs -2.65%. Still for that read-out and setting: in the case of `CCC(=NCc1ccco1)c1c(O)n(Cc2ccccc2)c(=O)[nH]c1=O` it was 1.59%; in that of `CN(C)[C@@H]1C(=O)C(C(N)=O)=C(O)[C@@]2(O)C(=O)C3=C(O)c4c(O)cccc4[C@@](C)(O)C3CC12` (some centres not stated), -9.02%.

With `CCCN(C/C=C/I)C1CCc2ccc(O)cc2C1` (configuration not stated), the “activity, negative = inhibition” value was -11.2%.
